This is part of a sample that, as a whole, favours compounds with a hit. Of some 83,000 tested, about 20% had one in any assay.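 A percent growth of 40 corresponds to 60% growth inhibition; 0 means no net growth; -100 means all cells died. Active threshold: below 10.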 A number with no mark means an inactive call. Active and inactive are the calls of the source.
Experiments:
Test in all cases: NCI-60 one-dose screen, 48 h (100 = growth as untreated, 0 = no growth, -100 = all killed)
Settings in all cases: 10 µM unless noted
MDA-MB-231 breast = tested on: MDA-MB-231 breast
MALME-3M melanoma = tested on: MALME-3M melanoma
RXF 393 renal = tested on: RXF 393 renal
SF-268 CNS = tested on: SF-268 CNS
SF-295 CNS = tested on: SF-295 CNS
SF-539 CNS = tested on: SF-539 CNS
UACC-257 melanoma = tested on: UACC-257 melanoma
M14 melanoma = tested on: M14 melanoma
DU-145 prostate = tested on: DU-145 prostate
K-562 leukemia = tested on: K-562 leukemia

SMILES	growth (MDA-MB-231 breast)	growth (MALME-3M melanoma)	growth (RXF 393 renal)	growth (SF-268 CNS)	growth (SF-295 CNS)	growth (SF-539 CNS)	growth (UACC-257 melanoma)	growth (M14 melanoma)	growth (DU-145 prostate) [%]	growth (K-562 leukemia) [%]
Cc1ccc(C(=O)O[C@H](C(=O)O)[C@H](OC(=O)c2ccc(C)cc2)C(=O)O)cc1	113%									
O=C1c2cc(S(=O)(=O)O)ccc2C(=O)c2c1cccc2[N+](=O)[O-]	112%	111%	128%	108%	100%	104%	93%	95.2%		
COc1ccc(Nc2[nH]n(C3=Nc4ccccc4Sc4ccccc43)c(=O)c2C#N)cc1	51.2%		59.3%	67.2%		45.6%	36.3%	55.9%	67	51.9
O=S(=O)(OCCO)c1ccccc1	97.2%	105%	98.1%	102%	93.1%	106%	103%	109%	112	
COC(=O)c1ccc(C(=O)Nc2ccccc2N)cc1	67.3%		86.8%	65.4%		64.9%	75.7%	83.3%	80.2	73.3
COc1cc(-c2nc(Nc3nc4ccccc4[nH]3)nc(N)c2C#N)cc(OC)c1OC	53%	65%	-1.43% (active)	71.2%	18.1%	58.9%	69.5%	53%	61.8	
CC(=O)OCC1O[C@@H]([S-])C(OC(C)=O)[C@H](OC(C)=O)[C@@H]1OC(C)=O.[Au+].c1ccc(CN2[CH-]N(Cc3ccccc3)C(c3ccccc3)=C2c2ccccc2)cc1					31.1%					
c1ccc2c(c1)oc1cc3c(cc12)nnc1cccn13	101%	93.8%	127%	105%	101%	95.1%	95.7%	98.7%		
O=C1NC(=O)C(CSc2ccccc2)(c2ccccc2)N1 (stereo not given)	104%		103%	123%		113%	93.6%	105%	123	104
CN1CCn2c(c(Sc3ccc(C(=O)NO)cc3)c3ccccc32)C1=O	-15.2% (active)	63.6%	-14.4% (active)	-34.9% (active)	-1.68% (active)	-90.8% (active)	-9.93% (active)	-37.7% (active)	36.3	
Cn1c2ccc(Cl)cc2c2nn(C(=O)c3ccccc3)c(=O)nc21	106%		98.9%	104%		99.9%	128%	98.9%	114	110
CCOc1ccc(/C=N\N2CCCCCC2)cc1OCC	77.7%		103%	102%	104%	97.2%	96.2%	105%	108	
Cc1cc(C)c(S(=O)O)c(C)c1	102%	122%	101%	114%	93.4%	104%	121%	116%	120	
OC[C@@H](O)[C@@H](O)CO	94.7%	97.3%	110%	108%	94.7%	102%	105%	106%	111	
N#Cc1c(O)c2c(c(O)c1C#N)C(=O)c1ccccc1C2=O	2.69% (active)	-16.5% (active)	92.3%	32.6%	59.6%	46.9%	28.4%	2.51% (active)		
O=C(c1ccccc1)C(Br)C(Br)c1cccc([N+](=O)[O-])c1 (stereo not given)	59.9%	-43.1% (active)	-78.8% (active)	72.1%	88.5%	38.1%	19.8%	34.3%	76	
O=C(O)C[C@H](O)C[C@H](O)/C=C/c1c(C2CC2)nc2ccccc2c1-c1ccc(F)cc1	-47.7% (active)	104%	63.5%	31.9%	22.9%	81.2%	95.5%	90.8%	113	
CC(=O)OCC1OC([S-])C(OC(C)=O)C(OC(C)=O)C1OC(C)=O.[Au+].c1ccc(CN2[CH-]N(Cc3ccccc3)C(c3ccccc3)=C2c2ccccc2)cc1					-11.3% [4.75 µM] (active)					

— PubChem BioAssay (NCI)
